Bioassay records from PubChem BioAssay.
Rows were chosen to be rich in hits. Some 3.2% of all compounds tested hit in one or more screens of this group.
DNA Pol III inh – DNA polymerase III holoenzyme inhibition. reconstituted DNA polymerase III holoenzyme replication, biochemical. Potency, µM (top dose mostly 57.1 µM), without a hit: top-dose activity change, negative = inhibition. actives 0.25% (n = 71,000); note: potency is the fitted concentration of half-maximal effect; % is set by controls: 0 for no effect and ±100 for the full control effect
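Reconstituted *E. coli* holoenzyme (0.35 nM Pol III, 1 nM beta, 154 nM SSB, 2 nM primase) was preincubated with compound for 15 min at RT. Synthesis on 1.4 nM ssM13Gori ran 35 min, then was stopped with PicoGreen/EDTA and read as dsDNA fluorescence.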
BRCT PPI green – BRCA1 BRCT-phosphoprotein interaction inhibition; P38398; BRCA1 BRCT-phosphopeptide binding, green fluorescence polarization; Potency, µM (titrated, usually from 76.9 µM), for inactives: at the top dose activity change, negative = inhibition, usual class: inhibitors; actives 0.05% (n = 75,000); AID 875;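 note: potency is the fitted concentration of half-maximal effect; plate controls were peptide without protein for full effect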
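Compounds were incubated for 12 min at room temperature with a complex of 100 nM fluorescein-tagged pBACH1 decapeptide and 250 nM His-tagged BRCT protein. Buffer was phosphate pH 7.3 with EDTA, DTT and Tween 20. Disruption of binding lowers the polarization signal.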
BRCT inh red – disrupts BRCA1 BRCT binding to phosphoprotein, red fluorophore readout; P38398; BRCT-phosphopeptide binding, red fluorescence polarization; Potency, µM (highest dose often 76.9 µM), for the others: top-dose activity change, negative = inhibition, most hits filed as inhibitors; actives 0.03% (n = 75,000); note: % is set by controls: 0 for no effect and ±100 for the full control effect
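Fluorescence polarization: 100 nM His-tagged BRCA1 BRCT with 100 nM TAMRA-labelled phospho-BACH1 decapeptide, phosphate buffer pH 7.3 with 150 mM NaCl, DTT, 0.01% Tween 20; 12 min RT. Binding inhibition seen as FP decrease.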
TsaE inh – displaces an ADP probe from E. coli YjeE (TsaE); P0AF67; purified YjeE enzyme, qHTS inhibition assay; Potency, µM; actives 0.05% (n = 71,000); AID 605
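Purified YjeE (10 uM) with BODIPY Texas Red-labeled ADP probe (2 uM); compounds pin-transferred, 15 min at room temperature. Binding inhibition read as decreased fluorescence polarization; ADP titration as control.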
TSHR agonist – TSH receptor (human) agonism; P16473; HEK293-CNG-TSHR cells (CNG channel as cAMP sensor), membrane potential dye, cAMP; Potency, µM (highest dose often 57.1 µM), inactives show top-dose activation, usual class: activators; actives 0.48% (n = 73,000); active = well fitted activation curve with a large enough effect in the main read-out, with a control signal flat, not every such curve was filed as active; inconclusive = small, poorly fitted or top-dose-only effect, or a change in a side signal; inactive = no such curve, though single readings can be large or run the other way; % of control where 0% means no effect;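 note: the control signal comes from parental cells without the receptor; potency is the fitted concentration of half-maximal effect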
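cAMP rise detected as CNG-channel membrane depolarization by fluorescent dye (emission 590 nm), 30 min after compound, following 60 min dye loading containing 100 uM RO 20-1724 at room temperature. Cells: TSHR/CNG HEK 293, with parental CNG HEK 293 as control.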
HEK293 cAMP ctrl – counter-screen for TSHR agonists: cAMP increase in parental HEK293; actives 2.5% (n = 73,000); parental HEK293 CNG cAMP sensor, membrane potential fluorescence; Potency, µM (titrated, usually from 57.1 µM), without a hit: top-dose activation, actives largely listed as activators; note: potency is the fitted concentration of half-maximal effect; % of control where 0% means no effect; nearly all actives have a fitted effect of over 55% in size
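Parental HEK 293 cells stably expressing a modified CNG channel (no TSHR) report cAMP rise as membrane depolarization. Membrane potential dye with 100 uM RO 20-1724 was loaded for 60 min at room temperature, then compound added for 30 min; fluorescence read at 590 nm.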
Numbers without * were called inactive; i = inactive; ? = inconclusive; . = no result given; [ ] = remark or other dose. Unless noted, calls come from the whole dose curve; as a rule, active = well fitted curve in the direction sought with a large enough effect; inconclusive = small, poorly fitted or top-dose-only effect, or another doubt; inactive = no such curve, though single readings can be large; an effect the other way counts as inactive or inconclusive.

SMILES	DNA Pol III inh	BRCT PPI green	BRCT inh red	TsaE inh	TSHR agonist	HEK293 cAMP ctrl
NO	-9.8%	-3.2%	-4.4%	i	3.3%	5.6%
Cn1cccc1C(=O)N1CCC2(CCCN(Cc3ccccc3)C2)CC1	-4.4%	-3.0%	-1.5%	i	?	?
CC(=O)Nc1ccc(S(=O)(=O)NCc2cn3ccsc3n2)cc1	2.2%	-0.3%	-0.2%	i	-0.7%[11.4 µM]	4.3%
CCOC(=O)c1c(C)c(C(=O)N2CCCCCC2)c(C)n1CC	-2.4%	-1.4%	0.0%	i	5.0%[11.4 µM]	27.5%
Cc1ccccc1OCC(=O)Nc1ccccc1N1CCOCC1	-4.6%	0.4%	1.0%	i	?	25.1µM*
COC(=O)c1c(C(=O)OC)c2cc(C)ccn2c1Cl	-0.2%	-1.3%	1.1%	i	?	20µM*
Cc1cccc2cc(C#N)c(SCC(=O)N3CCC(C)CC3)nc12	-10.9%	3.8%	-0.9%	i	?	25.1µM*
COc1ccc(N(CC(=O)Nc2cc(C)on2)S(=O)(=O)c2cc(C)ccc2C)cc1	11.1%	-3.2%	0.0%	i	25.1µM*	26.9%
CCN1CCN(C(=O)C2CCN(Cc3nc(-c4cccc(Cl)c4)oc3C)CC2)CC1	-5.3%	-1.3%	-0.4%	i	16.8%	12.8%
CC(=O)Nc1ccc2c(c1)nc(CCN1CCN(C)CC1)n2C	-2.7%	-0.4%	1.0%	i	13.0%	1.0%
COc1ccc(S(=O)(=O)NCCSc2ccc(C)cc2)cc1OC	-0.8%	-1.2%	-2.2%	i	?	?
COc1ccc(-c2c3c(=O)n(C)c(=O)n(C)c3cn2-c2cc(OC)ccc2OC)cc1	9.1%	-3.3%	-1.2%	i	25.1µM*	13.6%
NC(=O)CSc1cn(CCNC(=O)c2cccs2)c2ccccc12	-0.1%	1.0%	-1.7%	i	31.6µM*	7.9%
CSc1nc2oc3c(c2c2nncn12)CC(C)(C)SC3	-4.4%	-1.2%	-0.5%	i	4.8%	4.4%
CCOC(=O)c1oc2ccc(S(=O)(=O)N3CCC(C)CC3)cc2c1C	5.6%	-2.1%	-0.5%	i	?	25.1µM*
COc1ccc(C(c2c(O)ccc3ccccc23)N2CCOCC2)c(OC)c1 (configuration not stated)	0.8%	-0.7%	0.4%	i	21.0%	14.5%
O=C(CSc1nnnn1-c1ccccc1)N1CCc2ccccc2C1	-6.8%	-1.1%	-2.5%	i	?	15.8µM*
COc1ccc(C2CC(=O)N3CN(c4ccc(C)c(Cl)c4)CSC3=C2C#N)cc1OC (configuration not stated)	-4.0%	0.4%	-0.7%	i	2.9%	-13.3%
Cc1cc(C)nc(N2CCN(c3nnnn3-c3ccccc3)CC2)n1	-3.7%	-0.5%	-0.8%	i	?	?
O=C(Nc1cc(C(F)(F)F)ccc1N1CCOCC1)C1Cc2ccccc2CN1C(=O)c1ccco1 (configuration not stated)	-2.1%	4.5%	-0.2%	i	?	1.26µM*
Cc1ccc2c(c1C)NC(C(=O)O)C1CC=CC21 (configuration not stated)	25.1µM*	-18.9%	-24.9%	i	-2.2%	-2.1%
CCCC(c1nnnn1C(C)(C)CC)N1CCN(C2CCCC2)CC1 (configuration not stated)	4.2%	-1.1%	-1.6%	i	?	1µM*
Cc1ccc(/C=c2\sc3nc(-c4ccco4)nn3c2=O)o1	3.98µM*	-0.2%	-8.0%	i	7.7%[11.4 µM]	18.9%
CC(C)(C)NC(=O)C(c1ccncc1)N(Cc1cccs1)C(=O)Cn1nnc(-c2cccs2)n1 (configuration not stated)	-2.8%	2.4%	-1.4%	i	?	20µM*
CCCC(c1nnnn1Cc1ccco1)N1CCN(C2CCCC2)CC1 (configuration not stated)	?	-0.8%	-2.3%	i	?	15.8µM*
SMILES	DNA Pol III inh	BRCT PPI green	BRCT inh red	TsaE inh	TSHR agonist	HEK293 cAMP ctrl
CC1=C(C(=O)OCc2ccccc2)C(C2CC2)NC(=O)N1CCCCCC(=O)O (configuration not stated)	-1.8%	0.7%	-1.1%	i	?	20µM*
c1coc(C2Nc3cccc4cccc(c34)N2)c1	3.98µM*	?	?	i	-27.1%	-18.7%
CC(C)CC(c1nnnn1CC1CCCO1)N1CCN(c2cccc(Cl)c2)CC1 (configuration not stated)	8.6%	-2.1%	-0.7%	i	?	12.6µM*
O=C(CSc1nnc(-c2ccc(Br)o2)n1Cc1ccccc1)c1ccccc1F	10.8%	3.4%	-0.3%	i	?	20µM*
Cc1cc(C)n(-c2ccn(Cc3ccc(Cl)cc3Cl)c(=O)n2)n1	-0.7%	1.9%	-1.3%	i	?	15.8µM*
CCOC(=O)c1cnc(-n2nc(C)cc2C)nc1Nc1ccc(N(C)C)cc1	-6.7%	-0.3%	-0.3%	i	-14.3%	-8.1%
COC(=O)c1nc2cc(C)ccn2c1F	-3.3%	-2.0%	-1.0%	i	0.6%	-1.8%
CCOC(=O)N1CCC(NC(=O)CCc2nc(-c3ccccc3F)no2)CC1	-2.8%	-1.8%	-0.3%	i	-1.0%	4.8%
CC(=O)NC(N1CCCCC1)C(F)(F)C(F)(F)C(F)(F)C(F)F (configuration not stated)	1.8%	-2.7%	-0.1%	i	1.2%	-1.3%
COc1cccc(Nc2nnc(SCC(=O)N3CCOCC3)s2)c1	6.0%	-5.5%	0.5%	i	-2.9%	5.7%
COC(=O)c1cc(CSc2nc3ccc(C)cc3[nH]2)oc1C	-0.7%	-1.2%	0.6%	i	?	20µM*
O=C(Nc1ccc(-c2nc3cccnc3s2)cc1)c1ccc(Br)o1	-3.2%	6.0%	-1.5%	i	1.2%	-0.3%
COCCn1nnnc1C(c1cccs1)N1CCN(c2nc3ccccc3s2)CC1 (configuration not stated)	0.2%	-3.1%	-0.4%	i	13.1%	20.0%
CN(C)c1cc(NC(=O)CN2CCOCC2)c2ccccc2n1	-1.3%	-1.4%	-0.6%	i	?	20µM*
